Consider 14 compounds from PubChem BioAssay.

The source made the active and inactive calls.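 The calls were made as follows, unless noted: active = inhibition of the reporter signal at or above 50%; inactive = inhibition below 50%.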

A word on the inhibition: it is the change of the read-out against control, counted positive when it falls.

Assay [1] is described as follows: inhibitors of TNFa-induced NFkB p65 translocation, primary screen, imaging, HUVEC, MLSMR starter and 10KST1 sets (AID 438;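 active = inhibition above 20% together with a positive visual image hit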;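 also: compound added about 3h40 before a 20 min TNFalpha stimulation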;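 as to inhibition: signal is the nuclear over cytoplasmic p65 intensity ratio per well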). The settings on record: HUVEC TNFa-induced p65 nuclear translocation; cell count: measured here: nuclei count (cytotoxicity indicator), at 2.08 µM; inhibition: at 2 µM, stronger effect = higher value, 0% TNFa-plus-vehicle, 100% no-TNFa wells.
The nature of assay [2]: reduction of polyQ htt aggregates in cells – imaging, exon1htt(103Q)mCFP cells, high-content imaging, primary screen (AID 483;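 active = visual image review flags a hit and inhibition of aggregation exceeds 20%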;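 also: compound exposure lasted 3 days before fixation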;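 as to nuclei count: percent of the per-plate median nuclei count of sample wells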). The following applies: exon1htt(103Q)mCFP cell line, aggregate imaging, at 2 µM; inhibition of aggregation: stronger effect = higher value; nuclei count: measured here: cell count, toxicity.
A short description of assay [3]: endothelial E-selectin expression blockers – imaging, HUVEC, immunofluorescence, MLSMR starter and 10KST1 sets, primary screen (AID 487;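 active = visually confirmed hit in the image check and inhibition above 20%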;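 as to inhibition: signal is fraction of cell area covered by stained E-selectin grains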;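 as to nuclei count: 100% = median nuclei count of all wells on the same plate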). The settings on record: HUVEC TNFalpha-induced E-selectin immunofluorescence imaging, at 2 µM; inhibition: stronger effect = higher value; nuclei count: measured here: cell number, toxicity.
Assay [4] has as its target Voltage-gated potassium channel subunit beta-2 (Rattus norvegicus) (UniProt P62483). The assay can be described thus: inhibitors of rat Kvbeta2 reductase activity – biochemical, NADPH fluorescence, primary screen (AID 622;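 active = fluorescence slope higher than the sample average by over 3 SD, cut at about -0.22 in these data, passing the limit was not always enough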;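 also: slope of raw intensity against log time taken from 70 to 1610 s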). The settings on record: recombinant KvBeta, 4-cyanobenzaldehyde reduction, at 10 µM, stronger effect = higher value.
Assay [5] shares this target. The assay can be described thus: enhancers of rat Kvbeta2 NADPH turnover – biochemical, NADPH fluorescence, primary screen (AID 623;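 active = NADPH fluorescence slope more negative than the mean of all samples by about 3 SD, 99.7% confidence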;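 also: fluorescence intensity change per second fitted from 20 to 320 s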). The following applies: Recombinant KvBeta, NADPH fluorescence decrease slope, 10 min; at 10 µM; stronger effect = lower value.
Assay [6] concerns the target Alpha-2C adrenergic receptor (Homo sapiens) (UniProt P18825). The experiment in a line: compounds altering alpha2C-coupled GIRK flux – cell-based, HEK293 alpha2C/GIRK1/2, thallium flux, primary screen (AID 624;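 active = fluorescence slope after compound addition differing from the mean of all screened samples at 99.7% confidence, in either direction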;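 also: slope of fluorescence ratio to pre-addition baseline per second over 15 to 24 s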). The following applies: thallium flux BTC fluorescence, at 10 µM, actives lie on both sides.
The nature of assay [7]: blockers of RIG-like receptor reporter activation – cell-based, Sendai virus stimulus, luciferase, 10K MLSCN set, TLR/RLR signaling modifier project, primary screen (AID 602276;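 active = inhibition at or above 50% at 10 µM; inactive = inhibition below 50%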;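 also: firefly luciferase from ISG56 promoter only with Renilla not read in this screen; 0% = Sendai virus plus DMSO and 100% = medium plus DMSO without virus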). The settings on record: HEK293 RL24 IRF3 luciferase reporter, at 10 µM, stronger effect = higher value.
The nature of assay [8]: TLR3 IRF3 reporter activation blockers – cell-based, poly I:C stimulus, luciferase, 10K MLSCN set, primary screen (AID 602277). The following applies: HEK293-TLR3 RL24 IRF3 luciferase reporter, at 10 µM, stronger effect = higher value. A general note: In a reporter assay the amount or activity of a reporter protein is the signal.

Alpha-2C adrenergic receptor (Homo sapiens), sequence (P18825 whole entry, looked up): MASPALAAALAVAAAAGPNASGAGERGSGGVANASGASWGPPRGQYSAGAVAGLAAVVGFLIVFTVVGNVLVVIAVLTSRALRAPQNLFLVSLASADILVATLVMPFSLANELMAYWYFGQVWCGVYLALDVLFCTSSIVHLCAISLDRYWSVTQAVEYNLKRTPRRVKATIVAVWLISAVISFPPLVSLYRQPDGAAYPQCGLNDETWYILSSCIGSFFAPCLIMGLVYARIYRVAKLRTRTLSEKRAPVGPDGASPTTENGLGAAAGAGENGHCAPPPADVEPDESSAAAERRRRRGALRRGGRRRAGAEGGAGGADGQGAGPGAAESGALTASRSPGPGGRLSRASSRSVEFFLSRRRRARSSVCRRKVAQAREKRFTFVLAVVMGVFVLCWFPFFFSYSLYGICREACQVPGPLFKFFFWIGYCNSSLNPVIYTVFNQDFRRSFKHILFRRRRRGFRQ
Voltage-gated potassium channel subunit beta-2 (Rattus norvegicus), sequence (P62483 whole entry, looked up): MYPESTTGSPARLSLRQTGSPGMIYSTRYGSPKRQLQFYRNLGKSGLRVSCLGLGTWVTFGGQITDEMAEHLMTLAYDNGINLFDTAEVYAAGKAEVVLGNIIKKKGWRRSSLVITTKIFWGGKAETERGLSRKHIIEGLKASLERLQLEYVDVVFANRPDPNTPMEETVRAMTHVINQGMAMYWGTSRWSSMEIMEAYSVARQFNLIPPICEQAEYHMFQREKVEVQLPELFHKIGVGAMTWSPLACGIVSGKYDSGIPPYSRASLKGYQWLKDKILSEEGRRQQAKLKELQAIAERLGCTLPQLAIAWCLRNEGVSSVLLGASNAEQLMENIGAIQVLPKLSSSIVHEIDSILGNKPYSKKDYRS

In the case of `O=C1NC(c2cccnc2)C(C(=O)c2cccs2)C(O)(C(F)(F)F)N1` (centres undefined), in assay [1], the cell count came to 506. For the same compound, the inhibition in assay [1] was -0.3% (inactive); in assay [3], 40.4% (inactive); in assay [7], -6.6% (inactive); in assay [8], -5.31% (inactive). For the same compound, the inhibition of aggregation in assay [2] is 5% (inactive). Besides, the nuclei count in assay [2] was determined as 104%; in assay [3], 119%. The fluorescence slope in assay [4] was -0.363 (inactive). Also, the NADPH fluorescence slope in assay [5] was -3.5e-05 (inactive). The slope in assay [6] is 0.00436 (inactive).
As for `COc1ccc(S(=O)(=O)N2CCN(Cc3ccc(Cl)cc3)CC2)cc1`, the cell count in assay [1] turned out to be 554. Besides, the inhibition in assay [1] is -5.4% (inactive); in assay [3], -97.9% (inactive); in assay [7], 0.485% (inactive); in assay [8], -1.64% (inactive). Further, in assay [2], the inhibition of aggregation was 24.4% (inactive). In addition, the values for the nuclei count in assay [2] and in assay [3] were 61.1% and 148%, respectively. Besides, the fluorescence slope in assay [4] was -0.458 (inactive). Moreover, in assay [5], the NADPH fluorescence slope was -9.2e-06 (inactive). Further, the slope in assay [6] is 0.00502 (inactive).
In the case of `N#Cc1c(/N=C/c2cccs2)sc2c1CCCCC2`, the cell count in assay [1] came out at 636. For the same compound, the inhibition in assay [1] was -14.8% (inactive); in assay [3], -14.2% (inactive); in assay [7], 30.4% (inactive); in assay [8] it was -5.24% (inactive). In addition, the inhibition of aggregation in assay [2] is -34.1% (inactive). The nuclei count in assay [2] and in assay [3] was 127% throughout. The fluorescence slope in assay [4] was -0.598 (inactive). In assay [5], the NADPH fluorescence slope is -2.1e-05 (inactive). For the same compound, in assay [6], the slope was 0.0029 (inactive).
Take `Cc1nn(C)cc1NC(=O)CCSc1nc(-c2ccco2)cc(C(F)(F)F)n1`: in assay [1], the cell count is 452. The inhibition in assay [1] is -13.9% (inactive); in assay [3], 35.1% (inactive); in assay [7], -8.54% (inactive); in assay [8] it was -43.3% (inactive). In addition, the inhibition of aggregation in assay [2] is -12.3% (inactive). Further, the nuclei count in assay [2] is 107%; in assay [3], 106%. Besides, in assay [4], the fluorescence slope was -0.615 (inactive). Further, the NADPH fluorescence slope in assay [5] is -1.6e-06 (inactive). The slope in assay [6] was 0.00399 (inactive).
As to `Cc1cccc(Nc2ncc3c(n2)CC(c2ccco2)CC3=O)c1` (centres undefined), the cell count in assay [1] came to 386. For the same compound, the inhibition was -1% (inactive) in assay [1], -29% (inactive) in assay [3], -2.61% (inactive) in assay [7] and -12.4% (inactive) in assay [8]. For the same compound, the inhibition of aggregation in assay [2] is -7% (inactive). The nuclei count was determined as 84.1% in assay [2] and 187% in assay [3]. The fluorescence slope in assay [4] is -0.378 (inactive). In addition, the NADPH fluorescence slope in assay [5] is -1.7e-05 (inactive). The slope in assay [6] was 0.003 (inactive).
For the compound `Cc1ccc(N=Cc2ccc(O)cc2O)cc1F`, in assay [1], the cell count turned out to be 334. Also, the inhibition in assay [1] was -13.8% (inactive); in assay [3], -98.5% (inactive); in assay [7], 13% (inactive); in assay [8] it was 23.4% (inactive). The inhibition of aggregation in assay [2] was 0.1% (inactive). For the same compound, the nuclei count was determined as 113% in assay [2] and 107% in assay [3]. Also, the fluorescence slope in assay [4] was -0.395 (inactive). The NADPH fluorescence slope in assay [5] is -0.000134 (inactive). Moreover, in assay [6], the slope was 0.00518 (inactive).
`COc1ccc(C(N)=O)cc1N`: the cell count in assay [1] worked out at 413. Further, the inhibition was 2.5% (inactive) in assay [1], -40.2% (inactive) in assay [3], -5.97% (inactive) in assay [7] and 8.78% (inactive) in assay [8]. In assay [2], the inhibition of aggregation is -8.6% (inactive). Moreover, the figures for the nuclei count in assay [2] and in assay [3] were 98.3% and 118%, respectively. For the same compound, in assay [4], the fluorescence slope was -0.45 (inactive). Besides, in assay [5], the NADPH fluorescence slope was 2.7e-05 (inactive). The slope in assay [6] is 0.00578 (inactive).
`Cn1cnc(S(=O)(=O)Nc2ccc(C(F)(F)F)cc2)c1`: the cell count in assay [1] was 480. In addition, the inhibition in assay [1] is 2.2% (inactive); in assay [3], 14.3% (inactive); in assay [7] it was 2.5% (inactive); in assay [8], 18% (inactive). Besides, the inhibition of aggregation in assay [2] is -3.4% (inactive). Also, the nuclei count is 117% in assay [2] and 103% in assay [3]. In addition, the fluorescence slope in assay [4] was -0.357 (inactive). Besides, the NADPH fluorescence slope in assay [5] is -6.4e-05 (inactive). Further, the slope in assay [6] is 0.00601 (inactive).
For the compound `CC(=O)Nc1c(-c2ccc(F)cc2)nc2ccccn12`, the cell count in assay [1] is 516. The inhibition in assay [1] was -4.7% (inactive); in assay [3], -6.5% (inactive); in assay [7], 11.8% (inactive); in assay [8], 4.82% (inactive). Also, the inhibition of aggregation in assay [2] is 16.5% (inactive). Moreover, the nuclei count in assay [2] amounted to 104%; in assay [3], 88%. In addition, the fluorescence slope in assay [4] is -0.551 (inactive). Besides, the NADPH fluorescence slope in assay [5] is 9e-06 (inactive). Moreover, in assay [6], the slope is 0.00637 (inactive).
For the compound `Cc1nnc(SCCn2c(Br)nc3c2c(=O)n(C)c(=O)n3C)s1`, in assay [1], the cell count amounted to 410. Further, the inhibition in assay [1] is 3.8% (inactive); in assay [3], -12% (inactive); in assay [7] it was -7.02% (inactive); in assay [8], -0.072% (inactive). In assay [2], the inhibition of aggregation was 2% (inactive). The nuclei count stood at 101% in assay [2] and 109% in assay [3]. In addition, the fluorescence slope in assay [4] is -0.374 (inactive). Further, the NADPH fluorescence slope in assay [5] was -1.8e-05 (inactive). Moreover, the slope in assay [6] is 0.00518 (inactive).
Turning to `Cc1ccc(C(C)n2cc(C(=O)NCCN3CCN(C)CC3)nn2)cc1` (centres undefined), the cell count in assay [1] was 429. Besides, the inhibition in assay [1] was 12.1% (inactive); in assay [3], -7.3% (inactive); in assay [7] it was 3.51% (inactive); in assay [8], 7.62% (inactive). Also, the inhibition of aggregation in assay [2] is -6.7% (inactive). The nuclei count in assay [2] turned out to be 117%; in assay [3], 119%. In addition, the fluorescence slope in assay [4] was -0.575 (inactive). Besides, the NADPH fluorescence slope in assay [5] is -1.3e-05 (inactive). The slope in assay [6] is 0.00588 (inactive).
Regarding `Cc1ccccc1NC(=O)CSc1nc(N)c(C#N)c(-c2cccs2)c1C#N`, the cell count in assay [1] was 440. Besides, the inhibition in assay [1] was -0.3% (inactive); in assay [3] it was -12.2% (inactive); in assay [7], 11.6% (inactive); in assay [8] it was 14.3% (inactive). In assay [2], the inhibition of aggregation was -16.8% (inactive). The nuclei count in assay [2] came to 110%; in assay [3] it was 98.8%. In addition, in assay [4], the fluorescence slope was -0.475 (inactive). The NADPH fluorescence slope in assay [5] is -4.8e-05 (inactive). Moreover, the slope in assay [6] was 0.00696 (inactive).
With `CCOC(=O)CSc1nnc(-c2ccccc2OC)o1`, the cell count in assay [1] is 574. Also, the inhibition was -3.6% (inactive) in assay [1], -74.1% (inactive) in assay [3], -10.7% (inactive) in assay [7] and 99.6% (active) in assay [8]. Also, the inhibition of aggregation in assay [2] was -42.2% (inactive). The nuclei count in assay [2] came to 112%; in assay [3] it was 105%. Moreover, in assay [4], the fluorescence slope was -0.523 (inactive). In assay [5], the NADPH fluorescence slope is -0.000143 (inactive). The slope in assay [6] was 0.00552 (inactive).
`Cc1cc(O)c(-c2cc(C(=O)Nc3ccc(S(=O)(=O)N4CCOCC4)cc3)[nH]n2)cc1C`: in assay [1], the cell count amounted to 499. The inhibition in assay [1] is 5.8% (inactive); in assay [3], -62.7% (inactive); in assay [7], -12.1% (inactive); in assay [8] it was -24.7% (inactive). Also, the inhibition of aggregation in assay [2] was -6.9% (inactive). For the same compound, the nuclei count came out at 100% in assay [2] and 153% in assay [3]. Moreover, the fluorescence slope in assay [4] was -0.584 (inactive). Also, the NADPH fluorescence slope in assay [5] was -1.4e-05 (inactive). For the same compound, in assay [6], the slope was 0.00629 (inactive).
